Reference: PubChem BioAssay AID1347431 (National Center for Advancing Translational Sciences (NCATS), 2020)
Fewer than 10 of roughly 1,200 compounds were called active. Calls come from the whole dose curve; as a rule, active = well fitted curve in the direction sought with a large enough effect; inconclusive = small, poorly fitted or top-dose-only effect, or another doubt; inactive = no such curve, though single readings can be large or run the other way. Only a sample is shown.

Assay: Confirmatory qHTS assay for inhibitors of Activation Induced Cytidine Deaminase (AID): UDG signals; note: 0% is about no effect
Settings: UDG coupled enzyme activity counter-screen; series mostly up to 115 µM; activity change, negative = inhibition: at the top concentration
Source text: Assay Provider (PI) Patricia Gearhart Ph.D.
National Institute on Aging
National Institute of Health (NIH), Bethesda, MD
Assay Provider (PI) Rahul Kohli Ph.D.
Perelman School of Medicine
University of Pennsylvania, Philadelphia, PA
Activation-Induced Deaminase (AID) is a cytosine deaminase which converts cytosine into uracil within stretches of ssDNA. The presence of uracil in DNA initiates a cascade of mutagenic DNA repair to introduce point mutations and DNA double strand breaks. Specific targeting of AID to the immunoglobulin heavy chain loci (Igh) promotes mutagenesis in the antibody variable region for somatic hypermutation (SHM) or switch regions leading to class switch recombination (CSR). However, AID also plays a role in accumulating unnecessary mutations across the genome. Mis-targeting of AID results in the initiation of tumor development and leads to greater drug resistance among cancer cells when continually expressed. To identify an AID inhibitor, a small molecule library will be screened in collaboration with NCATS core facility at NIH. To confirm biological function, inhibitors will be examined in an in vitro murine B-cell activation assay and subsequent secondary validation screens. Top molecules will be further screened to identify inhibitory efficacy against a wild type primary splenocytes assay. Using these approaches, we hope to identify a small molecule with great efficacy and low toxicity for use as a molecular probe to further characterize AID's intricacies, or even as a therapeutic.
A FRET based analysis of cytosine deamination, was developed to identify potential inhibitors of AID catalytic activity. This screen has two signal output, Read 1 evaluates the AID inhibition response. The second readout (Read 2) evaluates UDG response and is uses as a counterscreen to exclude false positive inhibitors. Inhibition in AID and inactivity in the UDG signal is the desired outcome for this assay.
SEQUENCE No. (e.g., 1, 2, 3, etc.); […] (e.g., Cells, Incubation, Reagent, etc.); VALUE; DESCRIPTION
1a; Reagent; 3 uL; [4/3x] 1 uM AID/2.67 U/mL UDG
1b; Reagent; 3 uL; 2 U/mL UDG
1c; Reagent; 3 uL; 1 uM AID
2a; Compound; 46 nL; Follow-up plates (0.64 uM - 10 mM)
2b; Control; 46 nL; ATA ([…] - 10 mM)
3; Time; 10 min; incubation at room temperature
5; Time; 4 hr; incubation at room temperature
6; Reagent; 4 uL; [2x] 250 mM NaOH
7; Time; 15 sec; centrifuge at 1000 rpm
8; Time; 30 min; incubation at room temperature
9a; Detection; fluorescence (Read 1: AID); EnVision (PerkinElmer) plate reader, 540 excitation and 590 emission filters
9b; Detection; fluorescence (Read 2: UDG); EnVision (PerkinElmer) plate reader, 560 excitation and 665 emission filters
NOTES (numbers refer to sequence above)
1a; Reagents were dispensed in a medium-binding black solid-bottom Greiner plates (789176F) using a BioRptr liquid dispenser. Dispense 3 uL of [4/3x] 1 uM AID (provided by Kohli lab) and [4/3x] 2 U/mL UDG (NEB M0280L) into columns 1, 2, 5 to 48.
1b; Dispense 3 uL of [4/3x] 2 U/mL UDG into column 3.
1c; Dispense 3 uL of [4/3x] 1 uM AID into column 4.
2a; Compound (7-points [uM]: 0.64; 3.2; 16; 80; 400; 2,000; 10,000; […]) double pin-transferred (Dip Factor = 2) using the Kalypsys (Wako USA) pintool equipped with a 1536 pinhead for a final concentration range of 7.32 nM - 114 uM.
2b; 10 mM Aurintricarboxylic Acid (Sigma A1895) (ATA, 8-point, n = 2, 1:2.5 dilution in column 2) double pin-transferred (Dip Factor = 2) using the Kalypsys (Wako USA) pintool equipped with a 1536 pinhead for a [final] range of 186 nM - 114 uM.
3; Room temperature incubation.
4; Dispense 1 uL of substrate mixture from the Kohli lab [4x] […] DJC20 and [4x] 250 nM DJC23 into columns 1 to 48 .
5; Room temperature incubation.
6; Dispense 4 uL of substrate mixture [2x] 250 mM NaOH into columns 1 to 48.
7; Centrifugation step to remove bubbles.
8; Room temperature incubation
9a; Fluorescence signal (column label AID) was read using the EnVision plate reader. […]

Row | SMILES | activity change, negative = inhibition | outcome
1 | CCOc1ccc(Nc2c(S(=O)(=O)c3ccc(C)cc3)cnc3ccc(OC)cc23)cc1 | -6.81% (inactive) | 
2 | CCn1cc2nc(SCc3cccc(C(F)(F)F)c3)n(CCc3ccccc3)c(=O)c2n1 | -6.4% (inactive) | 
3 | CCCCOc1ccc(C(=O)Nc2ccc(S(=O)(=O)Nc3nc(C)cc(C)n3)cc2)cc1 | 5.37% (inactive) | 
4 | O=C(O)c1c(-c2ccccc2)oc2ccc(OCc3c(F)cccc3Cl)cc12 | -5.79% (inactive) | 
5 | O=C1c2ccccc2C(=O)C1(c1ccccc1)N1CCN(c2cccc(C(F)(F)F)c2)CC1 | 4.62% (inactive) | 
6 | CC(=O)N1CCc2c(sc3c2c(=O)n(Cc2ccccc2)c(=O)n3Cc2cccc(Cl)c2)C1 | -4.28% (inactive) | 
7 | CCc1ccc(NC(=O)c2cnn(-c3c(C)cccc3C)c2C2CCN(C(=O)OC(C)(C)C)CC2)cc1 | -11.8% (inactive) | 
8 | CCOc1ccc(CNC(=O)c2c(C)nn(-c3ccc(F)cc3)c2-n2cccc2)cc1 | 6.32% (inactive) | 
9 | COc1cc2c(cc1OC)C(COc1cc(C)cc(C)c1)N(C(=O)C(C)(C)C)CC2 (stereo not given) | 6.45% (inactive) | 
10 | COc1cc(NC(=O)Cn2cc(S(=O)(=O)N3CCC(C)CC3)c3ccccc3c2=O)cc(OC)c1OC | -13.2% (inactive) | 
11 | COc1ccc(C)cc1N(C)C(=O)c1c2c(nc3ccccc13)C(=O)N(C1CCCCC1)C2 | -0.876% (inactive) | 
12 | COc1cccc(C(=O)Nc2nc3nc(C)c(Cc4ccccc4)c(=O)n3[nH]2)c1 | 12.2% (inactive) | 
13 | Cn1c2ccccc2c2c(C(=O)N3CCN(c4cccc(C(F)(F)F)c4)CC3)cn(C3CCCCC3)c(=O)c21 | -7.55% (inactive) | 
14 | O=C(CSc1nc(-c2ccc(F)cc2)nc2c1Cc1ccccc1O2)Nc1cccc(C(=O)O)c1 | 5.5% (inactive) | 
15 | CC(C)Oc1ccc(C(=O)NCCc2csc(-c3cccc(F)c3)n2)cc1 | 2.66% (inactive) | 
16 | CCc1ccc(OCC(=O)N(Cc2ccco2)Cc2ccco2)cc1 | -2.86% (inactive) | 
17 | Cc1ccc2c(c1)C(c1ccc(F)cc1)N(C(=O)c1ccc(OC(C)C)cc1)CC(=O)N2 (stereo not given) | -1.56% (inactive) | 
18 | Cc1ccc(Cl)cc1N1CCN(C(=O)c2nn(C)c3c2CS(=O)(=O)c2ccccc2-3)CC1 | -8.81% (inactive) | 
19 | CC(C)c1ccc(NC(=O)CSC2=Nc3ccccc3C3=NC(CCC(=O)NCc4ccco4)C(=O)N23)cc1 (stereo not given) | -3.36% (inactive) | 
20 | CCOc1ccc(CCNC(=O)c2cn(CC)c3ccc(S(=O)(=O)N4CCCCCC4)cc3c2=O)cc1OCC | -15.9% (inactive) | 
21 | COc1cccc(CNC(=O)c2oc3ccc4c(c3c2C)C(=O)CC(C)(C)O4)c1OC | 0.26% (inactive) | 
22 | O=C(NCCn1cc(SCc2ccccc2F)c2ccccc21)c1cccs1 | -4.8% (inactive) | 
23 | Cc1ccc(Cl)cc1NC(=O)c1oc2c(c1C)-c1[nH]ncc1CC2 | -4.49% (inactive) | 
24 | CN(C)c1ccc(Nc2ncnc3sc4c(c23)CCCC4)cc1 | 0.0322% (inactive) | 
25 | CCOC(=O)c1c(Oc2ccc(C(C)=O)cc2)nnc(-c2ccccc2)c1-c1ccccc1 | 2.33% (inactive) | 
26 | O=C(O)c1ccc2c(c1)N(Cc1ccc(F)cc1Cl)C(=O)c1ccccc1S2 | 12.6% (inactive) | 
27 | CCCCCN1C(C(=O)c2ccccc2)=C(OC(=O)CC)c2ccccc2S1(=O)=O | -0.103% (inactive) | 
28 | O=C(CCS(=O)(=O)c1nc(-c2cccs2)cc(C(F)(F)F)n1)Nc1ccc(OC(F)(F)F)cc1 | 0.452% (inactive) | 

Row | SMILES | activity change, negative = inhibition | outcome
29 | CCc1ccc(C(c2ccccc2)c2c(C)[nH]c3ccccc23)s1 (stereo not given) | -1.17% (inactive) | 
30 | Cc1ccc2c(c1)-c1ncc(C(=O)c3cc(Br)ccc3O)cc1CO2 | -6.67% (inactive) | 
31 | Cc1ccc(Nc2nnc(-c3ccc(C)c(S(=O)(=O)N4CCN(C)CC4)c3)c3ccccc23)c(C)c1 | -0.466% (inactive) | 
32 | CCn1c(=O)c2cc(C(=O)NCCCN(C)Cc3ccccc3)sc2c2ccccc21 | -13.6% (inactive) | 
33 | COc1ccc(CCNC(=O)c2cc(Nc3cc(C)cc(C)c3)nc3ccccc23)cc1OC | -13.1% (inactive) | 
34 | Cc1ccc(-c2nc3nc(C)cc(C)n3c2Nc2ccc3c(c2)OCCO3)cc1 | -7.65% (inactive) | 
35 | Cc1ccc(C)c(N2CCN(C(=O)c3cc(S(=O)(=O)N4CCCCC4)cn3C)CC2)c1 | -7.73% (inactive) | 
36 | Cc1cc(C)c(NC(=O)CCCn2c(C)c3cnn(-c4ccccc4)c(=O)c3c2C)c(C)c1 | -9.84% (inactive) | 
37 | CCOC(=O)c1ccc(-n2c(N)c(C(=O)OC)c3nc4ccccc4nc32)cc1 | -1.19% (inactive) | 
38 | Cc1ccc(C(=O)c2cn(Cc3ccccc3)c3ccccc3c2=O)cc1 | 0.0583% (inactive) | 
39 | COc1cccc(-c2nc3cc(NC(=O)c4ccc(C)c([N+](=O)[O-])c4)ccc3o2)c1 |  | inactive
40 | Cc1ccc2c(c1)-c1c(cnn1CC(=O)N1CCN(c3cccc(C(F)(F)F)c3)CC1)CO2 | -13.8% (inactive) | 
41 | O=C(CC1N=C2c3ccccc3N=C(SCc3ccccc3F)N2C1=O)NCc1ccc2c(c1)OCO2 (stereo not given) | 1.74% (inactive) | 
42 | Cc1nn(C(=O)c2ccccc2)c(C)c1Sc1ccc(Cl)cc1 | -0.373% (inactive) | 
43 | Cc1ccc(C)c(NC(=O)CSc2nccn2-c2cccc(C)c2C)c1 | -9.11% (inactive) | 
44 | O=C(c1cccc(Cl)c1)N(Cc1ccco1)Cc1ccccc1Cl | -2.38% (inactive) | 
45 | Cc1cccc(-c2nnc(SCC(=O)N3CCCc4ccccc43)o2)c1 | -1.78% (inactive) | 
46 | CCc1ccccc1NC(=O)[C@H](Cc1ccccc1)N1Cc2ccccc2C1=O | -5.74% (inactive) | 
47 | COc1ccc(Cn2cc(C(=O)c3ccc(OC)cc3)c(=O)c3cc4c(cc32)OCCO4)cc1 | 2.39% (inactive) | 
48 | Cc1cc(C)c2c(CC(=O)N(Cc3ccc(Cl)cc3)Cc3ccco3)coc2c1 | 2.44% (inactive) | 
49 | Cc1ccc(N(Cc2cccs2)C(=O)c2ccccc2)cc1 | -1.63% (inactive) | 
50 | COc1ccc(Nc2cc(C)c3cc(NC(=O)COc4cccc(C)c4)ccc3n2)cc1 | -15.8% (inactive) | 
51 | CCN(C(=O)c1cc2cc3ccc(OC)cc3nc2o1)c1cccc(C)c1 | -18.5% (inactive) | 
52 | COc1ccc(-c2cn3c(n2)sc2cc(C(=O)NCCCN4CCCCC4)ccc23)cc1 | -3.99% (inactive) | 
53 | COc1ccc(CCNC(=O)CS(=O)Cc2nc(-c3ccc(C)cc3)oc2C)c(OC)c1 (stereo not given) | -3.01% (inactive) | 
54 | COc1ccc(Cl)cc1NC(=O)CSc1nc(=O)n(Cc2ccco2)c2c1CCC2 | -1.64% (inactive) | 
55 | COc1ccc(C(=O)c2cn(Cc3ccccc3F)c3cc4c(cc3c2=O)OCCO4)cc1OC | 5.33% (inactive) | 
